# Bioassay records (PubChem)
# ST2 inh – inhibitors of human ST2 (IL1RL1) binding to IL-33. AlphaLISA ST2-Fc/biotin-IL-33 interaction, 1 h. inhibition, % for hits at 17 µM. Q01638. hit rate 2.3% among 78,000; in the data active means inhibition above about 30%
# Target sequence (Q01638 whole entry, looked up): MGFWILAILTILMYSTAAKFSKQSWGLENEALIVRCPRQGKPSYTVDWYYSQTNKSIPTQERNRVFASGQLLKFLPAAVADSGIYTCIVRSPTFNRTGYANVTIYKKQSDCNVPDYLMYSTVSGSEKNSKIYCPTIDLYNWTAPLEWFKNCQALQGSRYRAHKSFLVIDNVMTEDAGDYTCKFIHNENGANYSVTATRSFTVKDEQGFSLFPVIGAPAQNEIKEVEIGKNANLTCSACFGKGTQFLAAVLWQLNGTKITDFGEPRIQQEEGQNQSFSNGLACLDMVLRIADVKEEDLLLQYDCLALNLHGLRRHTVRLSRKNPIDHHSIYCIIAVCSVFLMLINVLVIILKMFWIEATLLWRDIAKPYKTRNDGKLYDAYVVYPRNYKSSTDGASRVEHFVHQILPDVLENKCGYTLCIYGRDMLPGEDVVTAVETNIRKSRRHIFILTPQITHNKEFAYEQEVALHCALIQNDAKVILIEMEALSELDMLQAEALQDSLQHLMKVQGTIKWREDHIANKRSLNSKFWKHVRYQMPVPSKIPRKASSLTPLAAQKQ
# * hit, by the source's call; i = inactive. The sample as a whole holds a higher share of hits than the screen did.
SMILES,ST2 inh
Cn1cc(C=C2C(=O)NC(=O)NC2=O)c2ccccc21,35.0%*
COc1ccccc1N1CCN(Cc2ccc(F)cc2)CC1,i
COc1ccc(OC)c(CN2CCN(c3ccc(Cl)cc3)CC2)c1,34.0%*
COc1ccc(CCN(C)Cc2ccc([N+](=O)[O-])cc2)cc1OC,i
Cn1nc(-c2ccc(F)cc2)cc1[C@H]1CN2CC[C@H]1C[C@@H]2CNC(=O)CC(C)(C)CC(=O)O,i
COc1ccc(CN2CCN(c3ccc(OC)cc3)CC2)cc1,32.0%*
O=C(CCN1C(=O)C2C3CCC(C3)C2C1=O)Nc1ccc(Cl)cc1C(=O)c1ccccc1 (stereo not given),i
COc1ccc(OC)c(CN2CCN(C)CC2)c1,i
CCN1CCN(Cc2cccc(C)c2)CC1,i
O=[N+]([O-])c1ccc(N2CCN(Cc3cccc(Br)c3)CC2)cc1,32.0%*
CC1N=C(c2ccccc2)c2ccccc2N(CC(=O)N2CCCC2)C1=O (stereo not given),i
Cc1c(CCN)c2ccccc2n1-c1ccccc1,37.0%*
COc1ccccc1[C@@H]1CN(C(=O)c2cnoc2C)[C@@H]2C3CCN(CC3)[C@@H]21,i
N#Cc1cc2c(nc1SCc1ccccc1Br)C1CCN2CC1,i
COc1cc(C)c(CN2CCN(c3ccc(F)cc3)CC2)cc1C,i
Cc1ccccc1N1CCN(Cc2ccc(Br)cc2)CC1,i
O=S(=O)(NC[C@H]1C[C@@H]2CCN1C[C@@H]2CN1CCCCC1)c1cccs1,i
Cc1ccccc1-c1ccc2n(c1=O)C[C@H]1C[C@@H]2CN(C(=O)c2ccccc2)C1,i
O=[N+]([O-])c1ccc(C(Cl)Cl)o1,64.0%*
O=C(c1ccccc1)c1cc(Cl)ccc1N1C(=O)C2C3C=CC(C3)C2C1=O (stereo not given),i
CN1CCN(Cc2cccc(Cl)c2Cl)CC1,i
CC(C)c1ccc(CN2CCN(c3ccccc3)CC2)cc1,i
COc1ccc(N2CCN(Cc3cccc([N+](=O)[O-])c3)CC2)cc1,i
CCc1nc(C)sc1CNC(C)Cc1ccccc1F (stereo not given),i
Fc1ccc(N2CCN(Cc3cccc(Br)c3)CC2)cc1,i
SMILES,ST2 inh
COc1cc(OC)c(CN2CCN(C)CC2)cc1Br,i
Oc1cccc(CN2CCN(c3ccc(F)cc3)CC2)c1,i
COc1ccc(CC(C)NCc2ccc(Br)cc2)cc1 (stereo not given),i
CCC(N)C(=O)c1ccc(Cl)cc1 (stereo not given),i
Cc1cccc(CN2CCN(c3ccc([N+](=O)[O-])cc3)CC2)c1,42.0%*
CC(=O)c1ccc(N2CCN(Cc3ccc(C)cc3)CC2)cc1,i
COc1ccc(N2CCN(Cc3cccc(Br)c3)CC2)cc1,44.0%*
COc1cc(OC)c(CN2CCN(c3ccccc3)CC2)cc1Br,36.0%*
CCOc1ccccc1N1CCN(Cc2ccc(OC)cc2)CC1,i
O=C(NC[C@H]1C[C@@H]2CCN1C[C@@H]2CN1CCSCC1)c1ccccc1,i
CC(C)CNC(=S)NC[C@H]1C[C@@H]2CCN1C[C@@H]2c1cc(-c2ccc(N(C)C)cc2)nn1C,i
CN1C(=O)C(=Cc2cn(C)c3ccccc23)C(=O)N(C)C1=O,i
Brc1ccc(CN2CCN(c3ccccc3)CC2)cc1,32.0%*
CN(C)C=NC(=O)CN1CCCC1=O,i
Nc1nonc1-c1nonc1N,i
Cc1ccc(C(=O)NC[C@H]2C[C@@H]3CCN2C[C@@H]3c2cc(-c3cccs3)nn2C)cc1,i
CN(Cc1ccccc1)Cc1cn(C[C@H]2CC3CCN2C[C@@H]3C(=O)NCc2ccc(F)cc2)nn1 (stereo not given in full),i
CC(=O)c1ccc(N2CCN(Cc3cccc(Br)c3)CC2)cc1,i
CC(=O)NCCNC(=O)[C@H]1CN2CC[C@H]1C[C@@H]2Cn1cc(CN(C)C)nn1,i
CC1=C2C(=O)C3[C@@H](CC=C4C[C@@H](O)CC[C@@]43C)[C@@H]2CC[C@]12O[C@@H]1C[C@H](C)CN[C@H]1[C@H]2C (stereo not given in full),i
COc1ccc(N2CCN(Cc3ccc(C)cc3)CC2)cc1,33.0%*
O=C(NC[C@H]1C[C@@H]2CCN1C[C@@H]2CN1CCN(c2ccc(F)cc2)CC1)c1ccccc1,i
O=[N+]([O-])c1ccc(N2CCN(Cc3ccc(Br)cc3)CC2)cc1,i
CO[C@H]1[C@H](O)[C@H](O[C@H]2CC[C@]3(C)C4CC[C@]5(C)[C@H](C6=CC(=O)OC6)CC[C@]5(O)C4CC[C@@H]3C2)O[C@@H](C)[C@@H]1O (stereo not given in full),i
N#Cc1c(Cl)c(Cl)nc(N2CCCNCC2)c1Cl,43.0%*
COc1ccc(CN2CCN(c3ccccc3Cl)CC2)c(OC)c1,i
CCC1(CC)C(=O)NC(=O)N(Cc2ccccc2)C1=O,i
COc1ccc(-n2c(=O)[nH]c3ccccc3c2=O)cc1OC,i
CCN1C(=O)NC(=O)/C(=C\c2cn(CC(=O)N3CCCC3)c3ccccc23)C1=O,i
COc1ccc(CN2CCN(Cc3ccccc3Cl)CC2)cc1Br,i
